According to PubChem BioAssay AID1159580 (chemical genetic matrix, 2015):
Values joined by “and” are separate entries in the source; they are usually repeats but may differ in a detail not shown here. Equal values may be shown once. Hit rate of the full screen: of about 5,500 compounds, about 2,000 (36%) were called active. Roughly 18% stayed inconclusive and do not appear here. Rule as the data show it: active = normalized growth mostly below about 0.91 (no sharp cut-off); inconclusive = no clear call, values can overlap the other calls; inactive = mostly above about 0.92. Some of the results follow.

Test: chemical genetic growth profiling, strain panel (AID 1159580);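 also: tested at 20 µM; growth read once vehicle control cultures reached saturation at 30 °C; 1 = growth at the plate median or of vehicle wells; lower values mean less growth of the strain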
Conditions: S. cerevisiae deletion strains, growth OD
[1] = locus YHR030C, strain SLT2, stronger effect = lower value
[2] = locus YHR079C, strain IRE1, stronger effect = lower value
[3] = locus YJL095W, strain BCK1, stronger effect = lower value
[4] = locus YJR066W, strain TOR1, stronger effect = lower value
[5] = locus YLR113W, strain HOG1, stronger effect = lower value
[6] = locus YNL183C, strain NPR1, stronger effect = lower value
[7] = locus YOR231W, strain MKK1, stronger effect = lower value
[8] = locus YPL256C, strain CLN2, stronger effect = lower value
[9] = locus YDR150W, strain NUM1, stronger effect = lower value
[10] = locus YJR075W, strain HOC1, stronger effect = lower value
[11] = locus YMR263W, strain SAP30, stronger effect = lower value

Measured: normalized growth

CN(C)CCCOc1nn(Cc2ccccc2)c2ccccc12
inactive: [1] 0.972 | [2] 0.968 | [3] 0.979 | [4] 0.954 | [5] 0.956 | [6] 0.922 | [7] 0.967 | [8] 0.991

O=C(O)c1nn(Cc2ccc(Cl)cc2Cl)c2ccccc12
inactive: locus YAL013W, strain DEP1, stronger effect = lower value 1 | locus YAL040C, strain CLN3, stronger effect = lower value 1.05 | locus YCL061C, strain MRC1 (second series), stronger effect = lower value 0.99 | [9] 1.02 | locus YDR363W, strain ESC2, stronger effect = lower value 0.972 | locus YER002W, strain NOP16, stronger effect = lower value 0.956 | locus YGR229C, strain SMI1, stronger effect = lower value 1.03 | [10] 1.02 | [11] 1 | locus YNL128W, strain TEP1, stronger effect = lower value 0.969 | locus YNL153C, strain GIM3, stronger effect = lower value 1.02 | locus YNL175C, strain NOP13, stronger effect = lower value 0.935 | locus YNL197C, strain WHI3, stronger effect = lower value 0.964 | locus YNL224C, strain SQS1, stronger effect = lower value 0.996 | locus YNL322C, strain KRE1, stronger effect = lower value 0.998 | locus YOR083W, strain WHI5 (second series), stronger effect = lower value 0.994

Cc1cc(O)c(C=O)c(O)c1C(=O)O
inactive: locus YAL021C, strain ccr4, stronger effect = lower value 0.991 | locus YAL026C, strain drs2, stronger effect = lower value 1.01 | locus YAL030W, strain snc1, stronger effect = lower value 0.997 | locus YBL061C, strain skt5, stronger effect = lower value 1.01 | locus YBR009C, strain hhf1, stronger effect = lower value 1.02 | locus YBR021W, strain FUR4, stronger effect = lower value 1.05 | locus YBR023C, strain chs3, stronger effect = lower value 1.01 | locus YBR171W, strain sec66, stronger effect = lower value 1 | locus YBR229C, strain ROT2, stronger effect = lower value 0.999 | locus YBR231C, strain swc5, stronger effect = lower value 0.99 | locus YBR279W, strain paf1, stronger effect = lower value 0.997 | locus YCL011C, strain gbp2, stronger effect = lower value 1.01 | locus YCL016C, strain dcc1, stronger effect = lower value 1.01 | locus YCL029C, strain bik1, stronger effect = lower value 1.02 | locus YCL061C, strain MRC1, stronger effect = lower value 1.01 | locus YCL069W, strain vba3, stronger effect = lower value 1 | locus YCR088W, strain abp1, stronger effect = lower value 1.01 | locus YDL005C, strain med2, stronger effect = lower value 1.01 | locus YDL035C, strain GPR1, stronger effect = lower value 1.03 | locus YDL040C, strain nat1, stronger effect = lower value 1.01 | locus YDL074C, strain BRE1, stronger effect = lower value 1.06 | locus YDL101C, strain DUN1, stronger effect = lower value 1.03 | locus YDL185W, strain tfp1, stronger effect = lower value 0.987 | locus YDL192W, strain arf1, stronger effect = lower value 1.03 | locus YDR001C, strain nth1, stronger effect = lower value 0.999 | locus YDR069C, strain doa4, stronger effect = lower value 0.977 | locus YDR101C, strain arx1, stronger effect = lower value 1.04 | locus YDR137W, strain rgp1, stronger effect = lower value 1.01 | [9] 0.983 | locus YDR159W, strain sac3, stronger effect = lower value 1.01 | locus YDR162C, strain NBP2, stronger effect = lower value 1.02 | locus YDR195W, strain ref2 0.99 | locus YDR297W, strain sur2, stronger effect = lower value 0.997 | locus YDR318W, strain mcm21, stronger effect = lower value 1 | locus YDR334W, strain swr1, stronger effect = lower value 0.987 | locus YDR335W, strain msn5, stronger effect = lower value 0.991 | locus YDR388W, stronger effect = lower value 0.997 | locus YDR392W, strain spt3, stronger effect = lower value 0.962 | locus YDR502C, strain sam2, stronger effect = lower value 1.03 | locus YEL003W, strain gim4, stronger effect = lower value 0.995 | locus YEL037C, strain rad23, stronger effect = lower value 0.993 | locus YEL061C, strain CIN8 (second series), stronger effect = lower value 0.999 | locus YEL061C, strain CIN8, stronger effect = lower value 1.01 | locus YER015W, strain faa2, stronger effect = lower value 1 | locus YER016W, strain bim1, stronger effect = lower value 1 | locus YER110C, stronger effect = lower value 1.01 | locus YER111C, strain swi4, stronger effect = lower value 1 | locus YER155C, strain BEM2 (second series), stronger effect = lower value 1 | locus YER155C, strain BEM2, stronger effect = lower value 1.01 | locus YER167W, strain BCK2, stronger effect = lower value 1.03 | locus YFR010W, strain ubp6, stronger effect = lower value 0.999 | locus YGL078C, strain dbp3, stronger effect = lower value 1.01 | locus YGL086W, strain mad1, stronger effect = lower value 1.03 | locus YGL167C, strain pmr1, stronger effect = lower value 0.989 | locus YGL173C, strain kem1, stronger effect = lower value 1.01 | locus YGL227W, strain vid30, stronger effect = lower value 0.999 | locus YGL240W, strain doc1, stronger effect = lower value 0.929 | locus YGL248W, strain PDE1, stronger effect = lower value 1.03 | locus YGL253W, strain hxk2, stronger effect = lower value 1 | locus YGR078C, strain PAC10, stronger effect = lower value 1.06 | locus YGR135W, strain pre9, stronger effect = lower value 1.02 | locus YGR252W, strain gcn5, stronger effect = lower value 1 | locus YHR013C, strain ard1, stronger effect = lower value 1.01 | locus YHR027C, strain rpn1, stronger effect = lower value 0.992 | [1] 1 and 1.02 | locus YHR079C, strain IRE1 (second series), stronger effect = lower value 1.01 | [2] 1.04 | locus YHR094C, strain hxt1, stronger effect = lower value 1.01 | locus YHR129C, strain ARP1, stronger effect = lower value 1.02 | locus YHR142W, strain chs7, stronger effect = lower value 1.03 | locus YHR200W, strain rpn10, stronger effect = lower value 1.02 | locus YIL066C, strain RNR3, stronger effect = lower value 1.05 | locus YIL073C, strain SPO22, stronger effect = lower value 1.12 | locus YIL125W, strain kgd1, stronger effect = lower value 1 | locus YIR030C, strain dcg1, stronger effect = lower value 1.02 | locus YJL092W, strain hpr5, stronger effect = lower value 1.01 | locus YJL095W, strain BCK1 (second series), stronger effect = lower value 1.01 | [3] 1.1 and 1 | locus YJL115W, strain asf1, stronger effect = lower value 0.999 | locus YJL129C, strain trk1, stronger effect = lower value 1.05 | locus YJL134W, strain LCB3, stronger effect = lower value 0.993 | locus YJL154C, strain vps35, stronger effect = lower value 0.996 | locus YJL164C, strain tpk1, stronger effect = lower value 1.02 | locus YJL166W, strain qcr8, stronger effect = lower value 1.01 | locus YJL168C, strain set2, stronger effect = lower value 0.997 | locus YJL187C, strain SWE1 (second series), stronger effect = lower value 1.05 | locus YJL187C, strain SWE1, stronger effect = lower value 0.998 | locus YJR043C, strain POL32, stronger effect = lower value 1.02 | [4] 0.93 | [10] 1.06 | locus YKL009W, strain mrt4, stronger effect = lower value 1.04 | locus YKL068W, stronger effect = lower value 0.987 | locus YKL085W, strain MDH1 (second series), stronger effect = lower value 1 | locus YKL085W, strain MDH1, stronger effect = lower value 1 | locus YKL160W, strain elf1, stronger effect = lower value 1.03 | locus YKR001C, strain vps1, stronger effect = lower value 1.03 | locus YKR026C, strain gcn3, stronger effect = lower value 1.01 | locus YKR091W, strain srl3, stronger effect = lower value 1.01 | locus YLL001W, strain dnm1, stronger effect = lower value 1.02 | locus YLL026W, stronger effect = lower value 1.01 | locus YLL041C, strain sdh2, stronger effect = lower value 0.997 | locus YLR027C, strain aat2, stronger effect = lower value 1.01 | locus YLR039C, strain RIC1, stronger effect = lower value 1.09 | locus YLR058C, strain SHM2, stronger effect = lower value 0.965 | locus YLR102C, strain apc9, stronger effect = lower value 1.01 | [5] 1.07 | locus YLR221C, strain rsa3, stronger effect = lower value 1.03 | locus YLR258W, strain gsy2, stronger effect = lower value 1 | locus YLR262C, strain YPT6 (second series), stronger effect = lower value 1.01 | locus YLR262C, strain YPT6, stronger effect = lower value 1.14 | locus YLR268W, strain sec22, stronger effect = lower value 1.04 | locus YLR320W, strain mms22, stronger effect = lower value 1.05 | locus YLR330W, strain CHS5, stronger effect = lower value 1 | locus YLR342W, strain FKS1 (second series), stronger effect = lower value 1.01 | locus YLR342W, strain FKS1, stronger effect = lower value 1.01 | locus YLR357W, strain rsc2, stronger effect = lower value 1.02 | locus YLR370C, strain arc18, stronger effect = lower value 1 | locus YLR371W, strain rom2, stronger effect = lower value 1.01 | locus YLR384C, strain iki3, stronger effect = lower value 0.999 | locus YLR418C, strain cdc73, stronger effect = lower value 1.05 | locus YML016C, strain PPZ1, stronger effect = lower value 1.01 | locus YML032C, strain rad52, stronger effect = lower value 0.985 | locus YML120C, strain ndi1, stronger effect = lower value 1.01 | locus YML124C, strain tub3, stronger effect = lower value 1.01 | locus YMR058W, strain fet3, stronger effect = lower value 0.987 | locus YMR078C, strain ctf18, stronger effect = lower value 0.999 | locus YMR125W, strain sto1, stronger effect = lower value 1.01 | locus YMR129W, stronger effect = lower value 1 | locus YMR205C, strain PFK2, stronger effect = lower value 1.05 | locus YMR223W, strain ubp8, stronger effect = lower value 1.02 | locus YMR231W, strain pep5, stronger effect = lower value 0.989 | [11] 1.06 | locus YMR307W, strain GAS1, stronger effect = lower value 1.08 | locus YNL067W, strain RPL9B, stronger effect = lower value 1.05 | locus YNL071W, strain lat1, stronger effect = lower value 1.01 | [6] 0.946 | locus YNL209W, strain ssb2, stronger effect = lower value 0.992 | locus YNL233W, strain BNI4, stronger effect = lower value 1.09 | locus YNL248C, strain rpa49, stronger effect = lower value 1.01 | locus YNL250W, strain rad50, stronger effect = lower value 0.986 | locus YNL271C, strain bni1, stronger effect = lower value 1 | locus YNL298W, strain CLA4, stronger effect = lower value 1.01 | locus YNL307C, strain MCK1, stronger effect = lower value 1.03 | locus YNL322C, strain KRE1 (second series), stronger effect = lower value 1.01 | locus YNR049C, strain mso1, stronger effect = lower value 1.01 | locus YNR052C, strain pop2, stronger effect = lower value 0.992 | locus YOL012C, strain htz1 0.989 | locus YOL147C, strain pex11, stronger effect = lower value 1 | locus YOR001W, strain rrp6, stronger effect = lower value 1.02 | locus YOR061W, strain CKA2, stronger effect = lower value 1 | locus YOR069W, strain VPS5, stronger effect = lower value 1.01 | locus YOR070C, strain gyp1, stronger effect = lower value 0.998 | locus YOR080W, strain dia2, stronger effect = lower value 0.998 | locus YOR083W, strain WHI5, stronger effect = lower value 1.04 | locus YOR106W, strain vam3, stronger effect = lower value 1.03 | locus YOR136W, strain idh2, stronger effect = lower value 1.03 | locus YOR144C, strain elg1, stronger effect = lower value 1 | locus YOR184W, strain ser1, stronger effect = lower value 1.05 | [7] 1.04 | locus YOR265W, strain rbl2, stronger effect = lower value 1.01 | locus YOR270C, strain vph1, stronger effect = lower value 1.02 | locus YOR290C, strain snf2, stronger effect = lower value 1.02 | locus YOR316C, strain cot1, stronger effect = lower value 1.01 | locus YPL051W, strain arl3, stronger effect = lower value 0.999 | locus YPL078C, strain atp4, stronger effect = lower value 1.01 | locus YPL106C, strain sse1, stronger effect = lower value 0.995 | locus YPL240C, strain hsp82, stronger effect = lower value 1 | locus YPL241C, strain CIN2, stronger effect = lower value 0.995 | [8] 1.03 | locus YPR119W, strain clb2, stronger effect = lower value 0.999 | locus YPR141C, strain kar3, stronger effect = lower value 0.993 | locus YPR163C, strain tif3, stronger effect = lower value 1 | locus YPR167C, strain met16, stronger effect = lower value 1.01 | strain wtn01, stronger effect = lower value 1.04
